Among all 290,000 compounds or so, about 27,000 (9.3%) were called active. The full list was thinned out, with actives kept by preference. Values without a mark were called inactive. Rule as the data show it: active = inhibition mostly above about 28% (no sharp cut-off); inactive = mostly below about 43%.

The test can be described thus: A qHTS for Small Molecule Inhibitors of Shiga Toxin. Also: 0% is about no effect. Conditions: Vero cells, Shiga toxin protein synthesis inhibition reporter; at 38.7 µM, active compounds read high. (In qHTS, concentration-response curves come from the screen itself.)
For the compound `S=C(c1ccccc1)N1CCCC1`, the inhibition is -8.23%.

As to `COc1ccc(Cl)cc1C(=O)NCc1cn(C)nc1C`, the inhibition was -46.7%.

As for `CSc1nnc(C2CCCN(CC(=O)Nc3ccccc3N3CCOCC3)C2)n1C(C)C` (stereo unspecified), the inhibition was -9.97%.

Take `COCC1CCN(C(=O)CCc2nnc(C3(c4ccc(Cl)cc4)CCC3)o2)C1` (stereo unspecified): the inhibition was 59.4% (active).

With `CCC(C)c1ccc(NC(=S)NCc2ccccn2)cc1` (stereo unspecified), the inhibition was 56.9% (active).

In the case of `CCC(=O)c1c[nH]c(C(=O)NCC2CCCO2)c1` (stereo unspecified), the inhibition is -5.73%.

As for `COc1ccc(OC)c(-c2csc(-c3cccs3)n2)c1`, the inhibition was 45.3% (active).

Turning to `Cc1c(CC(=O)NCCCCCC(=O)O)c(=O)oc2cc3occ(-c4ccccc4)c3cc12`, the inhibition was -4.34%.

For the compound `O=C(NCCc1c[nH]c2ccccc12)c1cc2ccccc2oc1=O`, the inhibition is 121% (active).

Consider `CN(C)CCNC(=O)c1[nH]nc2c1CCc1ccccc1-2`, for which the inhibition was 35.7%.

Turning to `CC(=O)N1c2ccc(S(=O)(=O)N(C)CC(=O)N(C)Cc3ccccc3)cc2CC1C` (stereo unspecified), the inhibition is -1.97%.

Consider `CC(N=Cc1nc(-c2ccccc2)oc1O)c1ccccc1` (stereo unspecified), for which the inhibition was 54.4% (active).

`O=C(Nc1ccccc1-c1ccccc1)c1cccs1`: the inhibition is -12.5%.

In the case of `CC(=O)N1CCc2c(sc(NC(=O)CCS(=O)(=O)c3ccccc3)c2C#N)C1`, the inhibition is 17.3%.

Regarding `COc1ccc(C(C(=O)NC(C)(C)C)N(Cc2ccc(F)cc2)C(=O)CCC(=O)Nc2cc(C)on2)cc1` (stereo unspecified), the inhibition was -4.11%.

Consider `COc1cccc2cc(C(=O)NCc3ccc(C)cc3)c(=N)oc12`, for which the inhibition is 15.9%.

As for `COc1cccc(CNC(=O)Cc2csc(Nc3nc(=S)[nH]c4ccccc34)n2)c1`, the inhibition was 1.99%.

For the compound `Cc1ccc2c(N)c(C(=O)c3ccccc3)sc2n1`, the inhibition was 87.1% (active).

On to `Oc1ccc(N=Cc2c(O)ccc3ccccc23)cc1`, for which the inhibition is 18.7%.

Take `O=C(Nc1cccnc1)c1noc2c1CCCCC2`: the inhibition was 29% (active).

With `Cc1cccc(CCNC(=O)Cn2ncc3c([nH]c4ccc(C)cc43)c2=O)c1`, the inhibition was 15.3%.

As to `Cc1cc(-c2n[nH]c(=S)n2/N=C/c2ccco2)n[nH]1`, the inhibition was -9.01%.

Take `CCOc1ccc(OCc2ccc(C(=O)Nc3cccc(C)n3)o2)cc1`: the inhibition is 42% (active).

On to `O=C(/C=C/c1cnc2ccccc2n1)NC1CCCCCC1`, for which the inhibition was 112% (active).

Take `O=C(CCc1nnc2ccc(NCc3ccco3)nn12)Nc1cc(F)ccc1F`: the inhibition was -6.06%.

For the compound `Cc1cc(S(=O)(=O)NC2CCCC2)ccc1-n1cnnn1`, the inhibition is -8.85%.

On to `COc1cc(C(=O)N2CCN(C3CCC(C)CC3)CC2)cc(OC)c1OC` (stereo unspecified), for which the inhibition was -9.82%.

As for `COc1ccc(N2CCN(C(=O)c3ccc4c(Cl)c5c(nc4c3)CCCC5)CC2)cc1`, the inhibition is -17.4%.

On to `Cc1cc(C)c2nc(SCCC#N)nc(C)c2c1`, for which the inhibition was 27.9%.

On to `c1ccc2sc(NN=C3CCCC3)nc2c1`, for which the inhibition is 72.4% (active).

For `Cc1cccc(OCc2ccc(C(=O)Nc3ccc(F)cc3)cc2)c1`, the inhibition was -8.13%.

On to `CN(C(=O)COC(=O)c1nc(Cl)ccc1Cl)C1CCS(=O)(=O)C1` (stereo unspecified), for which the inhibition is -15.4%.

Consider `CN(c1ccccc1)S(=O)(=O)c1ccc(C(=O)NCCc2ccccc2)cc1`, for which the inhibition was 50.1% (active).

Take `O=C(Nc1nc2cc3c(cc2s1)OCCO3)c1cccc(S(=O)(=O)N2CCOCC2)c1`: the inhibition was 53.6%.

`Cc1cc(C(=O)COC(=O)CNC(=O)c2ccc(F)cc2)c(C)n1Cc1ccco1`: the inhibition was 109% (active).

With `OCCn1c(-c2ccccc2)csc1=Nc1ccccc1`, the inhibition is 29.8% (active).

With `CCOc1ccc2nc(N(CCN(C)C)C(=O)c3ccc4ccccc4c3)sc2c1`, the inhibition is 25.9%.

For the compound `COc1ccc(N2CCN(S(=O)(=O)c3cc(Br)cnc3N)CC2)cc1`, the inhibition is -7.11%.

In the case of `COc1ccc(C[C@H](C(=O)O)N2C(=O)c3ccc(C(=O)O)cc3C2=O)cc1`, the inhibition is 2.25%.

Take `Cc1cccc(NC(=S)N2CCCC(c3nc4ccccc4[nH]3)C2)c1` (stereo unspecified): the inhibition was -11.2%.

With `CC(NC(=O)Cn1cc(C(F)(F)F)cc(Cl)c1=O)c1ccccc1` (stereo unspecified), the inhibition was -1.42%.

As to `Cc1ccc(S(=O)(=O)NCCCn2ccnc2)cc1C(=O)NC(C)C`, the inhibition is -5.57%.

Turning to `O=C(Nc1ccc(C(=O)O)c(O)c1)c1ccccc1`, the inhibition is 2.52%.

Turning to `CCc1ccc(NC(=O)COC(=O)c2cccs2)cc1`, the inhibition is 51.4% (active).

`CCOc1ccc2nc(N(CCCN(C)C)C(=O)c3ccc(C(=O)c4ccccc4)cc3)sc2c1`: the inhibition is -6%.

Turning to `N#Cc1cccc(NC(=O)CCC2CCCC2)c1`, the inhibition is 33.8% (active).

For the compound `Cc1cccc([C@@H]2[C@@H]3C(=O)N(Cc4ccccc4)C(=O)[C@@H]3[C@]3(C)C(=O)N(c4ccc(Br)cc4)C(=O)N23)c1`, the inhibition was 10.9%.

In the case of `Cc1ccc(-n2c(Cc3cccs3)nnc2SCC(=O)OC(C)C)cc1`, the inhibition was 8.05%.

For `CCOC(=O)C1CCN(Cc2nnc(-c3cccc(Br)c3)o2)CC1`, the inhibition is -4.47%.

Regarding `Cc1cccc(C(=O)Nc2ccccc2-c2nnn(CC(=O)Nc3ccc4c(c3)OCCO4)n2)c1`, the inhibition is -7.74%.

Regarding `CCc1ccc(OCC2c3cc(OC)c(OC)cc3CCN2C(C)=O)cc1` (stereo unspecified), the inhibition was -3.8%.

For `COc1ccc(C)cc1N(C(=O)Cn1nnc(-c2ccc(C)o2)n1)C(C(=O)NC1CCCC1)c1ccncc1` (stereo unspecified), the inhibition is -2.11%.

As for `Oc1ccc2nc(Cc3ccccc3)[nH]c2c1`, the inhibition is 54.8%.

Regarding `COc1ccc(CN2CCc3nc(Nc4ccccc4)ncc3C2)c(OC)c1OC`, the inhibition was 3.91%.

As for `CCc1nn(CCCC(=O)NC(C)c2ccccc2)c(=O)c2cc3occc3n12` (stereo unspecified), the inhibition was 11.1%.

For the compound `Cc1c(C(=O)N/N=C/c2ccccc2)[nH]c2c([N+](=O)[O-])cccc12`, the inhibition is -9.32%.

Take `CCOc1ccc(C(=O)Nc2ccc(CN3CCOCC3)cc2)cc1Cl`: the inhibition is 9.47%.

In the case of `CCOc1ccccc1NC(=O)NC1CCCCCCC1`, the inhibition was -4.06%.

On to `CC1(C(=O)NNC(=S)NCC2CCCO2)CC1(Cl)Cl` (stereo unspecified), for which the inhibition was -2.83%.

Take `CSc1ccccc1NC(=O)c1cc(Cl)sc1Cl`: the inhibition was 25.1%.

As for `O=C(Nc1nc2ccccc2s1)c1ccc2c(c1)OCO2`, the inhibition was 39.2% (active).

As to `COc1ccc(Nc2ncnc3sc(C)cc23)cc1`, the inhibition was 56.1% (active).

Regarding `O=S(=O)(N/N=C\c1cccn1-c1ccccc1)c1ccc2ccccc2c1`, the inhibition is -11.6%.

As to `Cc1ccc2nc(COc3ccc(N(C)S(=O)(=O)c4ccccc4)cc3)cc(=O)n2c1`, the inhibition is 13.5%.

In the case of `Cc1ccc(OCCCC(=O)NC(C)c2ccccc2)c(C)c1` (stereo unspecified), the inhibition is 7.36%.

In the case of `O=C(Nc1ccc(NC(=O)c2ccccc2F)cc1)c1ccccc1F`, the inhibition was -6.19%.

In the case of `C=CCSc1nc2c(c(=O)[nH]c(=O)n2C)n1Cc1ccccc1`, the inhibition was -6.62%.

For `O=C(NNC(=O)c1csc(-c2cccnc2)n1)Nc1ccc(Cl)cc1`, the inhibition is 4.07%.

Take `Cc1cc(C)c2nc(-c3ccco3)cc(C(=O)O)c2c1`: the inhibition was -7.1%.

On to `Cn1c(SCC(=O)c2ccc(F)cc2)nnc1-c1ccccn1`, for which the inhibition was 21.4%.

Take `COc1ccc(-c2[nH]nc(-c3ccccc3)c2-c2nc3ccccc3[nH]2)cc1`: the inhibition is -19.5%.

For `CCC(CC)NC(=O)CSc1nnc(-c2c[nH]c3ccccc23)o1`, the inhibition was -14.4%.

For the compound `CCc1ccc(NC(=O)N2CCc3ccccc3C2)cc1`, the inhibition is 120% (active).

Take `O=C(NCCc1ccccc1)c1ccc(NC2=NC3CS(=O)(=O)CC3S2)cc1` (stereo unspecified): the inhibition is 3.05%.

`CN1c2ccc([N+](=O)[O-])cc2C(C)(C)C12C=Cc1cc(C(=O)O)ccc1O2` (stereo unspecified): the inhibition was 6.92%.

For the compound `COc1ccc(C)cc1NC(=O)CN(C)S(=O)(=O)c1ccc2c(c1)n(C)c(=O)c(=O)n2C`, the inhibition is 3.45%.

For `CCCCNC(=O)N(O)C1N(/N=C/c2ccc(N(C)C)cc2)C(=S)SC1(C)C` (stereo unspecified), the inhibition is -5.76%.

`CCCCOc1ccc(CSC(=N)N)cc1[N+](=O)[O-]`: the inhibition is -5.85%.

Regarding `NC(=O)C1=C[C@H](c2csc3ccccc23)C[C@H](OCc2ccc(CO)cc2)O1`, the inhibition is 24%.

With `COc1ccc(/C=N/NC(=O)c2cccc(C(F)(F)F)c2)cc1`, the inhibition is 17.5%.

Consider `Cc1c(C(=O)NC(C)C2CC3CCC2C3)cccc1[N+](=O)[O-]` (stereo unspecified), for which the inhibition is -7.71%.

`COc1ccc(C(=O)Nc2sc(C)c(C)c2CN2CCOCC2)cc1`: the inhibition is 82.5% (active).

In the case of `Cc1cc(O)c(C2(O)C(=O)Nc3ccccc32)cc1C` (stereo unspecified), the inhibition is -0.279%.

On to `COc1ccc(NC(=O)CNC(=O)Cc2ccccc2)cc1OC`, for which the inhibition is 3.87%.

As to `COc1ccc(COCC(O)CN2CCC(C(N)=O)CC2)cc1` (stereo unspecified), the inhibition was 18.1%.

As for `C#CCSc1nnc(-c2sc3ccccc3c2Cl)o1`, the inhibition is 89.1% (active).

For the compound `Nc1cc(N2CCCCCC2)c2nonc2c1[N+](=O)[O-]`, the inhibition is -13.9%.

Consider `CCOC(=O)CSc1nc2ccc(C)cc2[nH]1`, for which the inhibition was 46.5%.

As to `COc1ccc(N2CCN(C(=O)CNC(=O)c3ccc(Br)o3)CC2)cc1`, the inhibition was -11.6%.

As for `CCC1=Nc2cc(C(=O)NCCCN3CCOCC3)ccc2Sc2ccc(Br)cc21`, the inhibition is -9.37%.

Consider `COc1cccc(N2CCN(c3ccc4nnc(CCC(=O)N5CCN(C)CC5)n4n3)CC2)c1`, for which the inhibition was -1.7%.

With `COc1ccccc1CN1CCN(Cc2cc(OC)c(OC)cc2OC)CC1`, the inhibition was 7.78%.

Regarding `O=C(/C=C/c1ccc(Cl)c([N+](=O)[O-])c1)c1ccc(O)cc1`, the inhibition is 10.6%.

As to `CCOC(=O)c1c(NC(=S)NC)sc2c1CCCC2`, the inhibition is -5.4%.

`COc1ccc(CCNC(=O)c2c(C)nn(-c3ccccc3)c2Cl)cc1`: the inhibition was 15.3%.

In the case of `Cc1csc(=NC(=O)c2ccccc2)n1CCO`, the inhibition was -11%.

As usually defined, the inhibition is the change of the read-out against control, counted positive when it falls.

Values taken from PubChem BioAssay AID2315 (National Center for Advancing Translational Sciences (NCATS), 2010).
